Shown are actives, neighbours in structure and some others; about 21% of the full set was active somewhere.
Shiga inhibitor = A qHTS for Small Molecule Inhibitors of Shiga Toxin | 290,000 compounds, 9.2% hits | inhibition, % at 38.7 µM | Vero cells, Shiga toxin protein synthesis inhibition reporter; in the data active means inhibition mostly above about 28%, no sharp cut-off; inactive means mostly below about 43%; further: 0% is about no effect
Pf growth 96h = Primary qHTS for delayed death inhibitors of the malarial parasite plastid, 96 hour incubation; 320,000 compounds, 6.9% hits; Potency, µM (series often up to 28.7 µM), without a hit: top-dose activity change, negative = inhibition, most hits filed as inhibitors; P. falciparum luciferase reporter growth, 96 h; further: potency means the concentration at half of the fitted maximal effect; on the % scale 0 is the no-effect control and ±100 the full control effect
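P. falciparum expressing integrated firefly luciferase grown in erythrocytes (2% hematocrit, 0.05% parasitemia final) with compounds for 96 hours at 37 C, 5% CO2. Growth inhibition read as loss of luminescence after adding luciferase detection reagent.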
NS1 function inh = qHTS Assay for Inhibitors of Influenza NS1 Protein Function | Potency, µM (doses to about 46.1 µM), for inactives: at the top dose activity, positive = more growth | 270,000 compounds, 0.4% hits; calls by dose curve; further: potency means the concentration at half of the fitted maximal effect; actives are rising curves; nearly all actives have a fitted effect of over 50% in size
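Recovery from NS1-induced slow growth read by OD600 in budding yeast switched to galactose assay medium (pH 6.0, -URA) at 1:100 dilution. Compound 23 nl per well; the matching strain lacking NS1 serves as control.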
Sm TGR block = qHTS Assay for the Inhibitors of Schistosoma Mansoni Peroxiredoxins; Potency, µM (top dose mostly 114 µM), without a hit: at the top dose activity change, negative = inhibition, actives largely listed as inhibitors; Schistosoma mansoni thioredoxin glutathione reductase (TGR), Q962Y6; purified TGR, DTNB reduction, TNB absorbance 405 nm; 360,000 compounds, 3% hits; further: potency means the concentration at half of the fitted maximal effect; on the % scale 0 is the no-effect control and ±100 the full control effect; nearly all actives have a fitted effect of over 60% in size
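First, TGR (20 nM dispensed) and NADPH were mixed with compound. Second, a 15 min room-temperature incubation followed. Third, further NADPH and then DTNB were added to start the reaction. Finally, TNB absorbance was monitored kinetically.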
Pf growth 48h = Primary qHTS for delayed death inhibitors of the malarial parasite plastid, 48 hour incubation; P. falciparum luciferase growth in erythrocytes, 48 h; Potency, µM (doses to about 28.7 µM), for inactives: at the top dose activity change, negative = inhibition, hits mostly inhibitors; 310,000 compounds, 5.9% hits; AID 504832, 2011; further: potency means the concentration at half of the fitted maximal effect; on the % scale 0 is the no-effect control and ±100 the full control effect
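Luciferase-expressing P. falciparum in infected erythrocytes (2% hematocrit, 0.1% parasitemia final) in RPMI 1640/0.5% Albumax were exposed to compound for 48 hours at 37 C, 5% CO2; growth read as luminescence.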
Cycloheximide cs = Cycloheximide Counterscreen for Small Molecule Inhibitors of Shiga Toxin; cell reporter, cycloheximide protein synthesis inhibition counterscreen; max response, %; 300,000 compounds, 12% hits; in the data active means max response mostly above about 13%, no sharp cut-off; inactive means mostly below about 14%; further: read at 38.3 µM for the half of the compounds with a filed dose; 0% is about no effect
* = called active by the depositor; [ ] = another dose, or the depositor's remark. Unless noted, the call rests on the fitted dose curve; in most records, active means well fitted curve in the direction sought with a large enough effect; inconclusive means small, poorly fitted or top-dose-only effect, or another doubt; inactive means no such curve, though single readings can be large; an effect the other way counts as inactive or inconclusive.

How did Cc1cc(NCCCn2ccnc2)n2nc(-c3ccc(Cl)cc3)cc2n1 do in these assays?
Shiga inhibitor: 57.1; Pf growth 96h: 20.0%; NS1 function inh: 1.5%; Pf growth 48h: 2.62µM*; Cycloheximide cs: 20.2*

Results for CCc1ccc(NC(=O)CSc2nc3ccccc3nc2N2CCCCC2)cc1 ?
Shiga inhibitor: 14.5; Pf growth 96h: inconclusive; NS1 function inh: inconclusive; Sm TGR block: 14.1%; Pf growth 48h: inconclusive; Cycloheximide cs: 22.0*

Results for CN1CCN(C(=O)c2cc3sc4ccccc4c3s2)CC1 ?
Shiga inhibitor: 49.2; Pf growth 96h: 397.9%; NS1 function inh: -0.5%; Sm TGR block: 29.7%; Pf growth 48h: 164.7%; Cycloheximide cs: 38.7*

How did O=C(Nc1ccc(-c2nc3cc(Cl)ccc3c(=O)o2)cc1)c1ccco1 do in these assays?
Shiga inhibitor: -2.7; Pf growth 96h: inconclusive; NS1 function inh: 8.3%; Sm TGR block: 8.9%; Pf growth 48h: 5.2%; Cycloheximide cs: -1.2

Results for CC(C)c1c(O)c2c(n(-c3ccccc3)c1=O)CCCC2 ?
Shiga inhibitor: -8.2; Pf growth 96h: 4.3%; NS1 function inh: 8.4%; Sm TGR block: -2.5%; Pf growth 48h: -6.0%; Cycloheximide cs: -4.1

Results for COc1ccc(/C=C2\SC(N)=NC2=O)cc1Br ?
Pf growth 96h: inconclusive; NS1 function inh: 4.5%; Sm TGR block: -0.4%; Pf growth 48h: -8.0%; Cycloheximide cs: 19.2*

How did O=C(COC(=O)CCc1c[nH]c2ccccc12)NCc1ccccc1 do in these assays?
Shiga inhibitor: -3.4; Pf growth 96h: 27.0%; NS1 function inh: -6.9%; Sm TGR block: -15.7%; Pf growth 48h: 0.1%; Cycloheximide cs: 2.0

Results for Cc1cccc(-c2cccc(NC(=O)C3CCCN(C(=O)c4csc(C)n4)C3)c2)c1 (stereo unspecified) ?
Shiga inhibitor: 45.8*; Pf growth 96h: inconclusive; NS1 function inh: 2.5%; Sm TGR block: -11.3%; Pf growth 48h: inconclusive; Cycloheximide cs: 16.9*

Results for COc1cc(NC(=O)c2cc([N+](=O)[O-])ccc2NC(=O)CNC2CCCCC2)cc(OC)c1 ?
Shiga inhibitor: 7.5; Pf growth 96h: 11.7%; NS1 function inh: 11.6%; Sm TGR block: 5.3%; Pf growth 48h: 0.828µM*; Cycloheximide cs: 0.3

What do the screens show for `CCc1nnc2c3ccccc3nc(Nc3ccc(C(C)=O)cc3)n12`?
Sm TGR block: -6.6%

What do the screens show for `O=C(CSc1nc2ccccc2c(=O)n1C1CC1)NCc1ccccc1`?
Shiga inhibitor: -34.6; Pf growth 96h: 14.7µM*; NS1 function inh: -55.6%; Sm TGR block: 13.9%; Pf growth 48h: -9.1%; Cycloheximide cs: -6.8

What do the screens show for `O=C(CCC(=O)N1CCOCC1)c1ccc(F)cc1`?
Shiga inhibitor: 55.3*; Pf growth 96h: 16.4%; Sm TGR block: -26.7%; Pf growth 48h: 81.1%; Cycloheximide cs: 23.7*

Results for Nc1cc(=O)[nH]c(SCCSc2cc(Cl)ccc2Cl)n1 ?
Shiga inhibitor: -6.1; Pf growth 96h: 1.8%; NS1 function inh: 5.3%; Sm TGR block: -1.6%; Pf growth 48h: 32.7%; Cycloheximide cs: 1.0

Results for Cc1nnc(SCC(=O)Nc2ccc(Oc3ccccc3)cc2)n1N ?
Shiga inhibitor: -16.9; Pf growth 96h: 1.7%; NS1 function inh: -4.7%; Sm TGR block: -7.6%; Pf growth 48h: -9.3%; Cycloheximide cs: 0.5

What do the screens show for `CCCCCn1c(SCC#N)nc2cc(C(=O)NC3CCCCC3)ccc2c1=O`?
NS1 function inh: 17.2%

How did O=C(N/N=C/c1ccccc1OC(=O)c1ccc2c(c1)OCO2)c1ccccc1 do in these assays?
Shiga inhibitor: 64.1*; Pf growth 96h: 1.4%; NS1 function inh: 19.4%; Sm TGR block: 9.3%; Pf growth 48h: 10.5%; Cycloheximide cs: 20.6*

What do the screens show for `CCc1ccc(-c2cc(C)no2)cc1S(=O)(=O)Nc1cccc(CN2CCCC2)c1`?
Shiga inhibitor: -2.1; Pf growth 96h: -32.2%; NS1 function inh: 6.8%; Sm TGR block: -9.9%; Pf growth 48h: 9.28µM*; Cycloheximide cs: 1.6

Results for CN(C)c1ccc(Nc2nc3ccccc3n3nnnc23)cc1 ?
Sm TGR block: -9.3%

How did COCCOC(=O)c1c(NC(=O)CN2CCCc3ccccc32)sc(C(N)=O)c1C do in these assays?
Shiga inhibitor: -5.3; Pf growth 96h: 10.4µM*; NS1 function inh: 3.6%; Sm TGR block: 5.2%; Pf growth 48h: inconclusive; Cycloheximide cs: 0.5

What do the screens show for `CN(C)CCCc1c[nH]c2ccccc12`?
NS1 function inh: 1.8%

How did C[C@@H]1C[C@H](O)c2cc(Cl)ccc2N1 do in these assays?
Shiga inhibitor: -12.7; Pf growth 96h: 3.9%; NS1 function inh: 3.7%; Sm TGR block: 39.8µM*; Pf growth 48h: -16.0%; Cycloheximide cs: -2.2

How did C=CCNC(=S)NNC(=O)c1cc(O)ccc1O do in these assays?
Shiga inhibitor: -7.1; Pf growth 96h: 4.65µM*; NS1 function inh: 4.1%; Sm TGR block: -28.6%; Pf growth 48h: 12.2%; Cycloheximide cs: -1.7

How did CC(C)CN(CCC(=O)O)CC(C)C do in these assays?
Shiga inhibitor: -12.8; NS1 function inh: 7.8%; Sm TGR block: -22.7%; Pf growth 48h: 9.3%; Cycloheximide cs: 1.1

Results for COc1ccc(C(=O)c2sc(Nc3ccccc3)c(C(=O)Nc3ccc(OC)c(OC)c3)c2N)cc1 ?
Shiga inhibitor: 24.2; Pf growth 96h: inconclusive; NS1 function inh: 15.6%; Sm TGR block: -0.3%; Pf growth 48h: 13.1µM*; Cycloheximide cs: 12.0

How did Cc1ccc(-c2nnn3c2nc(NCCc2ccccc2)c2ccccc23)cc1 do in these assays?
Sm TGR block: 2.1%

Results for Cc1ccc(C)c(Nc2ncccc2C(=O)NCc2cccs2)c1 ?
Shiga inhibitor: 1.5; Pf growth 96h: 9.28µM*; NS1 function inh: -30.3%; Sm TGR block: 5.9%; Pf growth 48h: 12.6%; Cycloheximide cs: 11.2

Results for Cc1cc(NC(=O)c2noc3c2CCCC3)no1 ?
Shiga inhibitor: 30.5*; Pf growth 96h: 24.4%; NS1 function inh: -6.4%; Sm TGR block: -3.7%; Pf growth 48h: 67.5%; Cycloheximide cs: 22.4*

How did CCCCOc1ccc(C(=O)N/C(=C\c2ccc(Br)cc2)C(=O)NC2CCCCC2)cc1 do in these assays?
Sm TGR block: -1.7%

High-throughput results as filed in PubChem BioAssay.
